About 1,500 (3.8%) of roughly 39,000 compounds were called active. This is one part of a sample in which actives are shown more often than they occur.
Each compound was assayed on HSkMC (human skeletal muscle cells) (assay: cytotoxicity call (relative viability < 0.9)). Conditions: 10 µM.

Row | SMILES | cytotoxicity call
1 | CC(C)NC(=O)N(C)C[C@H]1Oc2ccc(NC(=O)NC3CCCCC3)cc2CC(=O)N([C@@H](C)CO)C[C@H]1C | inactive
2 | C[C@H](CO)N1C[C@H](C)[C@@H](CN(C)C(=O)CN2CCOCC2)Oc2ncc(C#C[C@@H](C)O)cc2C1=O | inactive
3 | C[C@@H]1CN([C@@H](C)CO)C(=O)c2cc(NC(=O)CCC(F)(F)F)ccc2O[C@@H](C)CCCCO[C@H]1CN(C)C(=O)C1CCCCC1 | inactive
4 | C[C@@H]1CN([C@@H](C)CO)C(=O)c2cc(C#CC3(O)CCCC3)cnc2O[C@@H]1CN(C)C(=O)C1CCOCC1 | inactive
5 | COc1ccc(NC(=O)N(C)C[C@H]2OCCCC[C@H](C)Oc3ccc(NC(=O)c4ccccc4)cc3C(=O)N([C@H](C)CO)C[C@H]2C)cc1 | inactive
6 | C[C@@H]1CN([C@@H](C)CO)C(=O)Cc2cc(NC(=O)Nc3ccccc3)ccc2O[C@@H]1CN(C)Cc1ccc(Oc2ccccc2)cc1 | active
7 | COc1ccccc1C#Cc1ccc2c(c1)O[C@@H](CN(C)Cc1cncnc1)[C@@H](C)CN([C@@H](C)CO)S2(=O)=O | inactive
8 | c1ccc2c(c1)-c1ccc3ccc4cccc5cc-2c1c3c45 | inactive
9 | Cc1noc(C)c1NC(=O)N(C)C[C@H]1OCCCC[C@@H](C)Oc2ccc(NS(=O)(=O)c3ccccc3)cc2C(=O)N([C@H](C)CO)C[C@H]1C | inactive
10 | C[C@@H]1CN([C@H](C)CO)C(=O)CCCn2nncc2CO[C@H]1CN(C)C(=O)Nc1cccc(C(F)(F)F)c1 | inactive
11 | COc1ccc(S(=O)(=O)Nc2ccc3c(c2)C(=O)N([C@@H](C)CO)C[C@@H](C)[C@H](CN(C)Cc2ccc(C(F)(F)F)cc2)OCCCC[C@H](C)O3)cc1 | active
12 | C[C@@H]1CN([C@H](C)CO)C(=O)c2cc(NC(=O)Cc3cn(C)c4ccccc34)ccc2O[C@H]1CN(C)Cc1ccc(Cl)c(Cl)c1 | active
13 | C[C@@H]1CN([C@@H](C)CO)C(=O)c2cccc(NS(=O)(=O)c3cn(C)cn3)c2O[C@@H]1CN(C)C(=O)NC1CCCCC1 | inactive
14 | Cc1ccc(S(N)(=O)=O)cc1 | inactive
15 | C[C@@H]1CN([C@H](C)CO)C(=O)c2cc(NC(=O)Nc3cccc4ccccc34)ccc2O[C@H]1CN(C)CC1CCCCC1 | inactive
16 | C[C@@H]1CN([C@H](C)CO)C(=O)c2cccc(NS(=O)(=O)c3cn(C)cn3)c2O[C@H]1CN(C)C(=O)Nc1ccc(F)cc1 | inactive
17 | COc1ccc(NC(=O)N(C)C[C@H]2Oc3ccc(NC(=O)Nc4cccc5ccccc45)cc3C(=O)N([C@@H](C)CO)C[C@H]2C)cc1 | inactive
18 | CN(C)CCCNC(=O)C[C@@H]1CC[C@H]2[C@H](COc3ccc(NC(=O)NC4CCCC4)cc3C(=O)N2C)O1 | inactive
19 | C[C@@H]1CN([C@@H](C)CO)C(=O)c2cc(NS(C)(=O)=O)ccc2O[C@@H]1CN(C)C(=O)Nc1ccc(C(F)(F)F)cc1 | inactive
20 | CC1(C)OC2CC3C4CCC5=CC(=O)CCC5(C)C4(F)C(O)CC3(C)C2(C(=O)CCl)O1 (stereo not given) | inactive
21 | C[C@@H]1CCCCO[C@@H](CN(C)Cc2ccccc2)[C@@H](C)CN([C@@H](C)CO)C(=O)c2cc(NC(=O)Nc3cccc4ccccc34)ccc2O1 | inactive

Row | SMILES | cytotoxicity call
22 | C[C@@H]1CN([C@H](C)CO)C(=O)Cc2cc(NC(=O)NC3CCCCC3)ccc2O[C@H]1CN(C)Cc1ccc(Cl)c(Cl)c1 | active
23 | COc1ccc2c3c(n(c2c1)C)[C@@H](CO)N(C[C@]13CCN(CC1)S(=O)(=O)C)C(=O)CN(C)C | inactive
24 | C[C@@H]1CN([C@@H](C)CO)C(=O)c2c(c3ccccc3n2C)-c2ccccc2CO[C@H]1CN(C)Cc1cccc(F)c1 | inactive
25 | CCCCOc1cc(C(=O)OCCN(CC)CC)ccc1N.Cl | inactive
26 | C[C@@H]1CN([C@@H](C)CO)C(=O)Cc2cc(NC(=O)C3CCCCC3)ccc2O[C@H]1CN(C)S(C)(=O)=O | inactive
27 | C[C@@H]1CCCCO[C@@H](CN(C)S(=O)(=O)c2cccs2)[C@@H](C)CN([C@H](C)CO)C(=O)c2cc(NC(=O)Nc3ccc(C(F)(F)F)cc3)ccc2O1 | inactive
28 | C[C@@H]1CN([C@H](C)CO)C(=O)c2cc(NC(=O)Cn3cnnn3)ccc2O[C@@H]1CN(C)C(=O)Nc1ccc(C(F)(F)F)cc1 | inactive
29 | C[C@H](CO)N1C[C@H](C)[C@H](CN(C)S(=O)(=O)c2ccccc2)Oc2ccc(NC(=O)CCN3CCOCC3)cc2CC1=O | inactive
30 | CC(CCC(=O)NCC(=O)O)C1CCC2C3C(O)CC4CC(O)CCC4(C)C3CC(O)C12C (stereo not given) | inactive
31 | C[C@H](CO)N1C[C@H](C)[C@@H](CN(C)Cc2ccc(Oc3ccccc3)cc2)Oc2c(NC(=O)Cc3ccccc3)cccc2C1=O | inactive
32 | C[C@@H]1CN([C@H](C)CO)C(=O)Cc2cc(NC(=O)Nc3ccc4c(c3)OCO4)ccc2O[C@H]1CN(C)Cc1ccc(C(F)(F)F)cc1 | active
33 | COc1ccc(NC(=O)Nc2ccc3c(c2)C(=O)N([C@H](C)CO)C[C@@H](C)[C@@H](CN(C)CC2CCCCC2)OCCCC[C@@H](C)O3)cc1 | active
34 | O=C(C[C@H]1C[C@H]2c3cc(NC(=O)NC4CCCC4)ccc3O[C@H]2[C@@H](CO)O1)NCc1ccc(-c2ccccc2)cc1 | inactive
35 | C[C@H](CO)N1C[C@H](C)[C@H](CN(C)Cc2ccc(Cl)c(Cl)c2)Oc2ccc(NS(=O)(=O)c3cccs3)cc2CC1=O | inactive
36 | CCN(CC)C(=S)SSC(=S)N(CC)CC | active
37 | C[C@@H]1CN([C@H](C)CO)C(=O)Cc2cc(NS(=O)(=O)c3cccs3)ccc2O[C@@H]1CN(C)Cc1ccc(Oc2ccccc2)cc1 | active
38 | O=C(C[C@H]1CC[C@@H]2[C@H](COC[C@H](O)CN2S(=O)(=O)c2ccc(Cl)cc2)O1)NCC1CCCCC1 | inactive
39 | Cc1c(N)nc([C@H](CC(N)=O)NC[C@H](N)C(N)=O)nc1C(=O)N[C@H](C(=O)N[C@H](C)[C@@H](O)[C@H](C)C(=O)N[C@H](C(=O)NCCc1nc(-c2nc(C(=O)NCCCNCCCCN)cs2)cs1)[C@@H](C)O)[C@@H](O[C@@H]1O[C@@H](CO)[C@@H](O)[C@H](O)[C@@H]1O[C@@H]1O[C@H](CO)[C@@H](O)[C@H](OC(N)=O)[C@@H]1O)c1c[nH]cn1 | active
40 | COc1ccc(N(C(=O)CSc2ncccn2)[C@@H](C(=O)NCCc2ccccc2)c2cccs2)cc1Cl | inactive
41 | Cc1cc2c(cc1C)N[C@@H](CC(N)=O)C(=O)N2 | inactive
42 | C[C@H]1CN([C@@H](C)CO)C(=O)c2cccc(NS(=O)(=O)c3ccc(Cl)cc3)c2O[C@@H]1CN(C)Cc1ccc(C(F)(F)F)cc1 | inactive

Row | SMILES | cytotoxicity call
43 | COc1ccc(CN(C)C[C@H]2OCCCC[C@@H](C)Oc3ccc(NC(=O)Cc4ccccc4)cc3C(=O)N([C@H](C)CO)C[C@@H]2C)cc1 | inactive
44 | C[C@@H]1CN([C@@H](C)CO)C(=O)Cc2cc(NC(=O)Nc3ccc(F)cc3)ccc2O[C@@H]1CN(C)Cc1ccc(C(F)(F)F)cc1 | active
45 | CCc1oc2ccccc2c1C(=O)c1cc(Br)c(O)c(Br)c1 | inactive
46 | C=CCC[C@H](Cc1ccc(F)cc1)C(=O)OC[C@@H](NC(=O)[C@H](CC=C)CC(=O)N(CCO)Cc1ccccc1)c1ccccc1 | inactive
47 | C[C@H]1CN([C@@H](C)CO)C(=O)Cc2cc(NC(=O)Nc3ccc(C(F)(F)F)cc3)ccc2O[C@@H]1CN(C)Cc1ccncc1 | inactive
48 | COc1nsnc1N1CCOCC1 | inactive
49 | C[C@@H]1CCCCO[C@@H](CN(C)C(=O)Nc2ccc(C(F)(F)F)cc2)[C@@H](C)CN([C@H](C)CO)C(=O)c2cc(NS(=O)(=O)c3ccc(Cl)cc3)ccc2O1 | inactive
50 | CC1C=CC=CC=CC=CC=CC=CC=CC(OC2OC(C)C(O)C(N)C2O)CC(O)C(C(=O)O)C(O)CC(=O)CC(O)CC(O)CC(O)CC(=O)CCCC(=O)CC(=O)OC1C(C)CC(C)C(O)CC(=O)c1ccc(N)cc1 (stereo not given) | active
51 | COc1ccc(C#Cc2ccc3c(c2)[C@]2(C(=O)N3)[C@H](C(=O)N3CCCCCCC3)[C@H]3C(=O)O[C@H](c4ccccc4)[C@H](c4ccccc4)N3[C@@H]2c2ccc(O)cc2)cc1 | inactive
52 | O=C(C[C@@H]1C[C@@H]2c3cc(NC(=O)C4CCOCC4)ccc3O[C@@H]2[C@@H](CO)O1)NCc1ccc2c(c1)OCO2 | inactive
53 | C[C@@H]1CN([C@H](C)CO)C(=O)c2cccc(NC(=O)Nc3cccc4ccccc34)c2O[C@H]1CN(C)C(=O)Nc1ccccc1 | inactive
54 | OCc1cccc(CO)n1 | inactive
55 | C[C@H](CO)N1C[C@H](C)[C@@H](CN(C)S(C)(=O)=O)Oc2ccc(NC(=O)Nc3ccc(C(F)(F)F)cc3)cc2CC1=O | inactive
56 | C[C@H]1CCCCO[C@H](CN(C)C(=O)Nc2ccc(C(F)(F)F)cc2)[C@@H](C)CN([C@@H](C)CO)C(=O)c2cc(NS(=O)(=O)c3ccccc3)ccc2O1 | active
57 | CC=Cc1ccc2n(c1=O)C[C@H]1[C@H](CO)[C@@H](C(=O)NCCc3cn(C)cn3)[C@@H]2N1C(=O)C1CC1 | inactive
58 | CCS(=O)(=O)N1CC[C@]2(CC1)CN(CC1CCOCC1)[C@H](CO)c1c2c2ccc(cc2n1C)OC | inactive
59 | C[C@@H]1CN([C@H](C)CO)C(=O)Cc2cc(NC(=O)C3CC3)ccc2O[C@@H]1CN(C)C(=O)Nc1ccc2c(c1)OCO2 | inactive
60 | COc1ccc(NC(=O)N(C)C[C@H]2OCCCC[C@@H](C)Oc3ccc(NC(=O)c4ccccc4)cc3C(=O)N([C@H](C)CO)C[C@@H]2C)cc1 | inactive
61 | C[C@H](CO)N1C[C@H](C)[C@H](CN(C)C(=O)Nc2ccc(F)cc2)OCCCC[C@H](C)Oc2ccc(NC(=O)Nc3ccc4c(c3)OCO4)cc2C1=O | inactive
